The source of these data is PubChem BioAssay (Tox21).

Structures are written as SMILES. The source made the active and inactive calls. The call rests on the fitted dose curve; in most records, active means well fitted curve in the direction sought with a large enough effect in the repeat runs; inconclusive means weak or mixed curves; inactive means flat fitted curve, though single readings scatter.

The assay is described as follows: qHTS assay to test for compound auto fluorescence at 535 nm (green) in HEK293 cells (AID 720680). The following applies: green autofluorescence 485/535 nm; series mostly up to 91.3 µM. The source says:
U.S. Tox21 Program National Center for Advancing Translational Sciences [NCATS] NIH Chemical Genomics Center [NCGC] U.S. Environmental Protection Agency [EPA] National Institutes of Environmental Health Sciences [NIEHS] National Toxicology Program [NTP] U.S. Food and Drug Administration [FDA] Tox21 Assay Overview: Compound auto fluorescence often interferes with screening of the compound library against various biological targets and signaling pathways. Some of these compounds may have fluorophoric properties. Such properties may interfere with the assay outputs resulting in false positives and/or negatives. To decrease such complications and ensure the compound activities are relevant in terms of biological response, the Tox21 10K compound library was screened for auto fluorescence. From the fluorophores used as reporter signals in our screening assays, the auto fluorescence equivalencies of compounds against three fluorophores have been evaluated: Triamterene, Fluorescein and Rose Bengal sodium for blue, green and red fluorescence, respectively. The fluorescence intensities were measured using Excitation/Emission wavelengths at 405/460nm, 485/535nm and 540/590nm for blue, green and red labels, respectively. This assay includes the green fluorescence data.
Tox21 Assay Protocol Summary: 2,000 HEK293 cells in 5 uL of culture medium containing 10% dialyzed FBS per well were dispensed into black wall/clear bottom 1536-well plates using a Multidrop Combi Dispenser (Thermo Scientific). The assay plates were incubated for 4-5 hr at 37C to allow cell attachment to the well bottom, followed by the transfer of 23 nL compound or DMSO vehicle by a pintool work station (Kalypsys, San Diego, CA). After the assay plates were incubated overnight at 37C and 5% CO2, fluorescence intensities in the assay plates were measured by an Envision (PerkinElmer, Shelton, CT) plate reader using three labels for measuring blue, green and red fluorescence at […] 460, 535 and 590nm respectively.
(Quantitative high-throughput screening tests each substance at several concentrations.)
Turning to `Nc1cccnc1`, the outcome was inactive.
As for `Cc1ccc(OP(=O)(Oc2ccc(C)cc2)Oc2ccc(C)cc2)cc1`, the outcome was inactive.
For `Nc1c(Cl)cc([N+](=O)[O-])cc1Cl` the value was “inactive”; for `CCN(CC)C(=O)/C(Cl)=C(\C)OP(=O)(OC)OC`, “inactive”; for `COP(=O)(OC)OC`, “inactive”.
For `Nc1ccc(Cl)cc1N` the value was “inactive”; for `O=C(Nc1ccc(Br)cc1)c1cc(Br)cc(Br)c1O`, “inactive”; for `CCCCCc1cc(O)cc(O)c1`, “inactive”.
As for `C=CCc1ccc2c(c1)OCO2`, the molecule was called inactive.
For `CC1(C)C(C=C(Cl)Cl)C1C(=O)OC(C#N)c1cccc(Oc2ccccc2)c1` (stereo not given) the value was “inactive”; for `CCC(C)c1cc([N+](=O)[O-])cc([N+](=O)[O-])c1O` (stereo not given), “inactive”.
For the molecule `CCOc1cc(Oc2ccc(C(F)(F)F)cc2Cl)ccc1[N+](=O)[O-]`, the molecule was classed as inactive.
For `Nn1cnnc1` the value was “inactive”; for `CCOCN(C(=O)CCl)c1c(C)cccc1CC`, “inactive”.
As for `O=[N+]([O-])c1cccc2ccccc12`, the outcome was inactive.
For `CC(O)CCO` (stereo not given) the value was “inactive”; for `C=C(C)C(=O)OCC1CO1` (stereo not given), “inactive”.
Regarding `CCN(N=O)C(N)=O`, the result was inactive.
Take `C1=Cc2cccc3cccc1c23`: the outcome was inactive.
Regarding `Cc1cc(Cl)ccc1OCCCC(=O)O`, the molecule was called inactive.
Consider `O=P(O)(O)CCCl`, for which the molecule was called inactive.
As to `CNC(=O)Oc1cccc2c1OC(C)(C)O2`, the molecule was classed as inactive.
For `Clc1nc(Cl)nc(Cl)n1` the value was “inactive”; for `Cc1ccc2c(c1N)C(=O)c1ccccc1C2=O`, “inactive”; for `c1ccc(N=Nc2ccccc2)cc1`, “inactive”.
Consider `CCCCCCCCC(=O)NCc1ccc(O)c(OC)c1`, for which the molecule was classed as inactive.
In the case of `Oc1cc(Cl)ccc1Oc1ccc(Cl)cc1Cl`, the molecule was called inactive.
Take `CC(C)N(C(=O)SCC(Cl)=C(Cl)Cl)C(C)C`: the molecule was classed as inactive.
For `C#C[C@]1(O)CC[C@H]2[C@@H]3CCC4=CC(=O)CC[C@]4(C)[C@H]3CC[C@@]21C` the value was “inactive”.
On to `CN(C)c1ccc(C(=O)c2ccc(N(C)C)cc2)cc1`, for which the molecule was called inactive.
Take `Brc1ccc(Oc2cc(Br)c(Br)cc2Br)c(Br)c1`: the molecule was called inactive.
For `c1nc[nH]n1` the value was “inactive”; for `C[C@]12CCC(=O)C(O)=C1CC[C@@H]1[C@@H]2CC[C@]2(C)C(=O)CC[C@@H]12`, “inactive”; for `CCOC(=O)C(C)OC(=O)c1cc(Oc2ccc(C(F)(F)F)cc2Cl)ccc1[N+](=O)[O-]` (stereo not given), “inactive”.
`N[C@@H](Cc1ccc(N(CCCl)CCCl)cc1)C(=O)O`: the molecule was called inactive.
With `CCOC(=S)S`, the call was inactive.
As for `C#CCOS(=O)OC1CCCCC1Oc1ccc(C(C)(C)C)cc1` (stereo not given), the molecule was called inactive.
Consider `N#CCCCl`, for which the call was inactive.
As to `Cc1cc(C)cc(C)c1`, the call was inactive.
For `CCOP(=S)(OCC)O/N=C(\C#N)c1ccccc1`, the outcome was inactive.
